Many of the other results were omitted from the sample, so hits are more common in it than they were.
KDM5B inhibitor = KDM5B demethylase inhibition; 220,000 tested, 2.6% active; Potency, µM (doses to about 57.7 µM), actives largely listed as inhibitors; KDM5B demethylase, FDH-coupled NADH fluorescence (FDH is formaldehyde dehydrogenase); active means well fitted inhibition curve with a large enough effect; further: 0% is about no effect; nearly all actives have a fitted effect of over 70% in size
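Coupled FDH/NAD⁺ fluorescence readout. KDM5BΔAP 200 nM final; compound titration, 10 min RT preincubation; substrate mix 12.5 µM H3K4me3, 25 µM 2-OG, 50 µM Fe(II), 100 µM ascorbate, 0.25 mM NAD⁺, 0.25 U/mL FDH; ΔRFU over 30 min.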
Active calls of the source: *; i = inactive. Potency means the concentration at half of the fitted maximal effect.

SMILES	KDM5B inhibitor
CC(=O)N1CCCN(c2ncnc3c2CN(C2CCNCC2)C(=O)CN3C)CC1	i
COc1ccc(OC)c([S+](=O)([O-])c2nnn3c2nc(N2CCC(F)CC2)c2ccccc23)c1	50µM*
CN(Cc1noc(C2CCCC2)n1)c1cc(C2CC(O)C2)ncn1 (stereo not given)	i
COC(=O)CSc1ncc2c(n1)-c1ccccc1N(Cc1cccc(F)c1)S2(=O)=O	i
Cc1ccccc1C(=O)NC1CCCN(c2cc(-c3ccc(F)cc3)[nH]n2)C1 (stereo not given)	i
CC(C)Cc1cc(C(=O)N[C@H](C2CCNCC2)C2CC(O)C2)nc(N)n1 (stereo not given in full)	22µM*
NS(=O)(=O)c1ccc(N/N=C/c2c[nH]c3ccc(Br)cc23)c([N+](=O)[O-])c1	i
CCc1cccc2c(C(=O)COC(=O)c3ccccn3)c[nH]c12	i
COc1cccc(CCC(=O)N2CCCC(CO)(CC3CC3)C2)c1 (stereo not given)	i
O=C(NCC1Cn2cccc2CN1Cc1ccccc1)c1n[nH]c2ccccc12 (stereo not given)	14µM*
CC(=O)Nc1cccc(-c2csc(Nc3ccccc3)n2)c1	i
COCCN1CCCCCC(O)c2cc(C(=O)N(C)Cc3ccc(N4CCCCC4)cc3)ccc21 (stereo not given)	7.9µM*
CSc1ccc(-c2noc(-c3ncn4c3COC(c3ccccc3Cl)C4)n2)cc1 (stereo not given)	25µM*
COc1ccc(NC(=O)C2CCN(c3ccc(Sc4ccc(C)cc4)nn3)CC2)cc1	i
CCC(C)C(=O)Nc1c(C(=O)OC)n(CC2CCCO2)c2ncc(NC(C)CCO)cc12 (stereo not given)	6.3µM*
O=C(Nc1ccc(Cl)cc1)NC1CCN(c2nc3ncccc3o2)CC1	i
CC1CCC2(CC1)NC(=O)N(NC(=O)CCc1c[nH]c3ccccc13)C2=O (stereo not given)	i
O=C(NCc1cccnc1)c1ccc2ccccc2n1	i
CC[C@H]1CN(C(=O)Nc2ccccc2)CC[C@H]1CC(=O)NCc1ccco1	i
Cc1ccc(Cl)cc1NC(=O)C(NS(=O)(=O)c1ccc2c(c1)CCC(=O)N2)c1ccccc1 (stereo not given)	i
Cc1ccccc1CNC(=O)c1cc2cn(C(C)C)cc2s1	18µM*
Cc1ccc2nc(C(=O)N(C)Cc3cc(-c4cccnc4)no3)cn2c1	i
COc1ccccc1OCC(=O)OCC(=O)Nc1ncc(Cl)cc1Cl	i
N#Cc1cccnc1N1CCC(NC(=O)c2ccc3nccn3c2)CC1	i
COc1cccc(CNC(=O)c2sc3nc[nH]c(=O)c3c2C)c1	i
SMILES	KDM5B inhibitor
O=C(CCC1CCCC1)N1CCc2c([nH]c3ccccc23)C1c1ccc(F)cc1 (stereo not given)	i
CC(C)NC(=O)C[C@@H]1c2nc(NC(=O)c3c(F)cccc3F)sc2C[C@@H]2[C@](C)(CO)[C@H](O)CC[C@]21C	i
N#Cc1ccc(C(=O)N2CC(F)(F)C[C@H]2c2nc(C3CC3)no2)cc1	i
CCS(=O)(=O)Nc1ccc(C2(C(=O)NCc3cccc(F)c3)CCCCC2)cc1	i
O=C(Cc1ccccc1)N1CCC2(CC1)COc1ccccc1NC2=O	i
CCOc1ccc(-c2ccnc(NC[C@@H]3CCCO3)n2)cc1C(=O)O	22µM*
COc1cccc(C(=O)N[C@H]2[C@H](O)[C@H](O)C[C@@H]2c2cccnc2)c1	i
O=C(Cn1c(SCC(=O)Nc2ccc(F)cc2)nc2ccccc21)NCc1ccc(Cl)cc1	i
COCc1noc([C@@H]2CN(C(=O)c3cc(C)oc3C)C[C@H]2COC)n1	i
O=C(NCc1nnc2n1C(C(=O)N1CCOCC1)CC2)c1cccnc1 (stereo not given)	i
Cn1nc(C2CCN(C(=O)c3cncc(Br)c3)CC2)c2c1CCOC2	i
COc1cc(Cl)c(C)cc1NC(=O)Cn1ccn2nc(-c3ccccc3)c(CO)c2c1=O	16µM*
Cc1ncc2n1C(=O)N(C1CCN(Cc3ccc(F)cc3)CC1)C2	i
Fc1cccc(CN2CCNc3cc(Nc4ccccc4)ncc3C2)c1	i
COc1ccc(OCC2(C)COc3ccc(C(=O)N(C)C)cc3N2)cc1 (stereo not given)	i
CCOc1ccc(N2CC(c3nc4ccccc4n3CCCOc3ccc(OC)cc3)CC2=O)cc1 (stereo not given)	i
CCOc1ccc(C(=O)NC2CCCN(c3cc(-c4ccc(OC)cc4)[nH]n3)C2)cc1 (stereo not given)	i
CN1CCC(N(C)C(=O)CCC[C@@H]2[C@H]3CCCN4CCC[C@@H](CN2C(=O)c2ccccc2)[C@@H]34)CC1	i
Cc1ccc(C2Cn3nnc(-c4noc(C5(c6ccccc6)CC5)n4)c3CO2)cc1 (stereo not given)	i
COc1ccc(C(O)Cn2ccn3nc(-c4ccc(C(C)C)cc4)cc3c2=O)cc1 (stereo not given)	i
COC(=O)CSc1cccc2c1C(=O)CC2c1ccccc1 (stereo not given)	i
c1ccc(CCc2nc3nccc(-c4ccncc4)n3n2)cc1	i
Cc1ccc(CN2CCC3(CC2)CN(c2ncccn2)CC3CO)cc1C (stereo not given)	25µM*
O=C(CCc1nc(C2CCCN2C(=O)c2n[nH]c3ccccc23)no1)NCc1ccccc1 (stereo not given)	i
COc1cc2c(cc1OC)CN(Cc1cc(=O)c(OCc3ccccc3F)co1)CC2	i
SMILES	KDM5B inhibitor
O=C(Nc1cccc2c1CCCC2)c1ccccc1	i
Cc1nc(C2(C)CCN(C(=O)CCCC(=O)n3nc(C)c4ccccc43)CC2)no1	i
Cc1cccc(-c2nc(C3CC(=O)N(c4ccc(Cl)cc4)C3)no2)c1 (stereo not given)	i
Cc1cc(C)c2oc(C(=O)N3CCN(C)CC3)cc(=O)c2c1	i
COCCN1CCCC2(CCN(c3nc(OC)cc(OC)n3)C2)C1=O (stereo not given)	i
COc1cccc(NC(=O)Cc2ccc(NC(=O)N3CCCCc4ccccc43)cc2)c1	i
Cc1cc(-c2cc3c(n(Cc4cccnc4)c2=O)CCN(C(=O)CCc2ccccc2)C3)ccc1F	25µM*
COc1ccc(-c2[nH]nc3ncc(-c4cccnc4OC)nc23)c(C)c1	35µM*
COCCCNC(=O)C(NC(=O)C1CC1)C1CCN(C(=O)c2ccc(C)cc2)CC1 (stereo not given)	i
CCc1ccc(NC(=O)Cn2ccn3nc(-c4ccccc4)c(CO)c3c2=O)cc1	i
NC(=O)COc1cccc(C(=O)N2CCC3(CC2)OCCCC3O)c1 (stereo not given)	i
COc1cccc(-c2cc(-c3cccnc3)c3cncn3c2)c1OC	35µM*
O=C(O)c1cc(N2CCOCC2)ccn1	i
O=C(c1ccccc1)N1CCC2(CC1)C(=O)NN=C2c1ccncc1	i
CC(NC(=S)NNC(=O)c1ccncc1)c1ccccc1 (stereo not given)	i
C[C@@H](NC(=O)C1CCCCC1)c1c(-c2ccc(Cl)cc2)noc1C(=O)O	i
COc1ccccc1-c1cnc(Nc2cccnc2)c2c1CCO2	i
COc1cc(OC)c(CNC(=O)c2c(C)noc2-c2ccc(OC(F)(F)F)cc2)c(OC)c1	i
CCN1CCN(C(=O)C2CCc3sc(C(=O)N4CCCCC4)cc3C2)CC1 (stereo not given)	i
CC(C)(C)C(=O)NC1CCN(c2nc3ncccc3o2)CC1	25µM*
Cc1noc2c(NCCN(C)C)cc(-c3ccc(F)cc3)nc12	i
